PubChem BioAssay (NCI)
About 83,000 compounds went through this panel and 20% of them were active in at least one assay; those are over-represented in the sample as a whole.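 Negative percent growth values reflect cell death: -40 means 40% of the cells present at the start died, and -100 means all died.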 Active and inactive are the calls of the source. The calls were made as follows: active = growth percent below 10; inactive = the rest.

system: NCI-H23 lung; test: NCI-60 one-dose screen, 48 h (100 = growth as untreated, 0 = no growth, -100 = all killed); conditions: 10 µM unless noted

Compound	growth
CCN(CC)c1ccc(/C=C2\Oc3ccc(O)c(I)c3C2=O)cc1	67.5% (inactive)
CC1(c2ccc(Cl)cc2)OC(=O)CC(=O)O1	95.9% (inactive)
Cc1csc(NC(c2ccccc2)c2c(C)nc3ccccn23)n1 (centres undefined)	95.6% (inactive)
COc1cc(-c2nc(N=Nc3c(O)[nH]c4ccc(Br)cc34)[nH]c(=O)c2C#N)cc(OC)c1OC	102% (inactive)
O=C1/C(=C/c2ccc(Cl)cc2)CN(C(=O)CCN2CCC(=NO)CC2)C/C1=C\c1ccc(Cl)cc1	-57% (active)
Cc1ccc(-c2cc3nc(C(Cl)Cl)nc(-c4ccccc4C)n3n2)cc1	74% (inactive)
Nc1cccc(-c2nc3sccn3c2-c2ccnc(NCCNS(=O)(=O)c3ccc(C(F)(F)F)cc3)n2)c1	56% (inactive)
FC(F)(F)c1cccc(-c2cn3c(ccc4ccccc43)n2)c1	79.3% (inactive)
CCCCCCN1CSC(=S)N(CCCCCC)C1	83.6% (inactive)
Oc1ccc2cc(Br)ccc2c1-c1c(O)ccc2cc(Br)ccc12	55.4% (inactive)
C=C(C)[C@@H]1C[C@H](O)Cc2cc(F)ccc2N1	96.9% (inactive)
NC1=NC(SCc2ccccc2CCl)c2ncn(Cc3ccccc3CCl)c2N1 (centres undefined)	70.8% (inactive)
COc1ccc(C(=O)c2cc(OC)c(OC)c(OC)c2OC)cc1O	44.2% (inactive)
CNc1ccc(Br)c2c1C(=O)c1ccccc1C2=O	98.3% (inactive)
Cc1cc(N/N=C/c2nc(-c3ccccc3)oc2C)c2cc(Br)ccc2n1	88.6% (inactive)
CC(C)(C)n1cc(-c2ccnc(NCCCNS(=O)(=O)c3ccccc3)c2)c(-c2cccc(O)c2)n1	72.8% (inactive)
O=C1Nc2ccc(Cl)cc2C12Nc1cc(Cl)ccc1S2 (centres undefined)	69.1% (inactive)
O=C1/C(=C/c2ccccc2)CN(C(=O)CCN2CCC(=NO)CC2)C/C1=C\c1ccccc1	1.59% (active)
O=[N+]([O-])c1cccc(-c2nc3sccn3c2-c2ccnc(NCCCNS(=O)(=O)c3ccc(Cl)cc3)n2)c1	42.8% (inactive)
Cc1ccc(S(=O)(=O)Nc2c(Br)cc(Br)cc2C(N)=O)cc1	96% (inactive)

Compound	growth
CN(C[C@H]1Cc2c(cccc2N2CCN(Cc3ccccn3)CC2)CN1)[C@H]1CCCc2cccnc21	62.4% (inactive)
CC(C)(C)OC(=O)NC(CSCc1ccccc1)C(=O)ON1C(=O)CCC1=O (centres undefined)	94.3% (inactive)
COc1ccc(-c2ccc(-c3ccc(C(=N)N)s3)s2)cc1Cl	45.4% (inactive)
O=[N+]([O-])c1ccc(C(c2ccccc2)c2ccccc2)cc1	89.6% (inactive)
CCN(CC)c1ccc2[nH]c3c(C(N)=O)cc(=O)c(=O)c=3oc2c1	-28.2% (active)
CCNc1nc(S(=O)(=O)CC)nc2ccccc12	103% (inactive)
CCC(=O)Oc1ccc(/C(=C(/C)Cc2cccc(OC)c2)c2ccc(OCCN(C)C)cc2)cc1	94.2% (inactive)
Nc1nc(-c2ccccc2)c(CCCOc2ccc(NC(=O)CBr)cc2)c(=O)[nH]1	94.4% (inactive)
CN(C)CCOC(=O)Nc1ccccc1Cl	98.3% (inactive)
c1ccc(-c2nnc(-c3ccccn3)s2)nc1	79.6% (inactive)
COc1ccc(-c2nc(N3CCCC3=O)sc2Br)cc1OC	95.7% (inactive)
C=C1CCC2C3(C)COC(c4c(OC)cccc4OC)OC3CCC2(C)C1C/C=C1/C(=O)OCC1O (centres undefined)	80% (inactive)
c1cc2[nH]ncc2cc1-c1nc2ccc3[nH]ncc3c2c2c1CCC2	70.2% (inactive)
COc1ccc2c(c1)[nH]c(=O)c1c3cc(OC)ccc3cn21	41.4% (inactive)
NC(N)=Nc1nc2ccccc2o1	108% (inactive)
Nc1ccc(C(=O)CSc2nc3ccccc3[nH]2)cc1	98.4% (inactive)
CC(C)(C)n1cc(-c2ccnc(NCCCNS(=O)(=O)c3ccc(F)cc3)c2)c(-c2cccc(O)c2)n1	57.9% (inactive)
COc1ccccc1CNCCCN1C(=O)c2ccc3c4c(ccc(c24)C1=O)C(=O)N(CCCNCCCCNCCCN)C3=O	1.96% (active)
O=C(CCl)N(C1CCCCC1)C1CCCCC1	87.9% (inactive)
